Source: PubChem BioAssay (National Center for Advancing Translational Sciences (NCATS))
The list is not random: actives were taken first. Their share in the collection is about 18%.
TDP1 cell noCPT – qHTS for Inhibitors of human tyrosyl-DNA phosphodiesterase 1 (TDP1): qHTS in cells in absence of CPT; DT40 Tdp1-/- hTDP1 cells, no CPT, ATP luminescence, 48 h; Potency, µM (highest dose often 46.2 µM), for inactives: at the top dose activity change, negative = growth inhibition, most hits filed as inhibitors; actives 15% (n = 420,000); also: potency is read from the fitted curve at half-maximal effect; nearly all actives have a fitted effect of over 55% in size
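Growth kinetics read by CellTiter-Glo luminescence after ≥48 hr at 37 °C. Cells: DT40 Tdp1-/- stably carrying human TDP1, 400 per well, compound exposure in the absence of CPT (DMSO vehicle).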
TDP1 inh – inhibitors of human tyrosyl-DNA phosphodiesterase TDP1; recombinant TDP1, AlphaScreen DNA substrate cleavage; Potency, µM (highest dose often 130 µM), inactives show at the top dose activity change, negative = inhibition, most hits filed as inhibitors; actives 0.28% (n = 350,000); AID 485290; also: potency is read from the fitted curve at half-maximal effect; nearly all actives have a fitted effect of over 40% in size
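AlphaScreen read-out: signal falls as enzyme removes the 3' tyrosine-FITC from a 5'-biotinylated DNA oligo (15 nM, 5 min, RT). Enzyme was E. coli-made recombinant Tdp1 at 1 nM, exposed to compound for 15 min beforehand; beads 10 ug/ml, 10 min.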
CtBP-E1A inh – CtBP/E1A binding inhibition. AlphaScreen GST-E1A/His-CtBP binding, 1536-well; hits give low values. activity change, % (test concentration not listed). actives 0.49% (n = 340,000). AID 651724; in the data active = activity change below about -65%; inconclusive = mostly about -30% to -63%
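Homogeneous bead-based format: GST-tagged E1A captured on glutathione donor beads, His-tagged CtBP on nickel acceptor beads; compounds precede bead addition by 2 h at 37 °C.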
IL-1B inflam inh – inflammasome signaling inhibition, IL-1 beta readout; THP-1 LPS/ATP IL-1B secretion, AlphaLISA, 16 h; hits give low values; activity change, % at 57.5 µM; actives 4.7% (n = 360,000); in the data active = activity change below about -50%; inconclusive = mostly about -30% to -49%
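Secreted IL-1B measured by AlphaLISA bead assay after 16 h compound exposure of THP-1 cells; compounds (final up to 57.5 uM) added 1 h before LPS (250 ng/mL) and ATP (1.25 mM) stimulation; lower signal means less secretion.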
Six1-Eya2 blk – inhibitors of human Six1/Eya2 interaction; Q15475+O00167; AlphaScreen GST-Six1/His-Eya2 binding, biochemical; hits give low values; activity change, % (no concentration beside the values); actives 0.56% (n = 360,000); AID 651725; in the data active = activity change below about -65%; inconclusive = mostly about -30% to -63%
Target sequence (O00167 whole entry, looked up): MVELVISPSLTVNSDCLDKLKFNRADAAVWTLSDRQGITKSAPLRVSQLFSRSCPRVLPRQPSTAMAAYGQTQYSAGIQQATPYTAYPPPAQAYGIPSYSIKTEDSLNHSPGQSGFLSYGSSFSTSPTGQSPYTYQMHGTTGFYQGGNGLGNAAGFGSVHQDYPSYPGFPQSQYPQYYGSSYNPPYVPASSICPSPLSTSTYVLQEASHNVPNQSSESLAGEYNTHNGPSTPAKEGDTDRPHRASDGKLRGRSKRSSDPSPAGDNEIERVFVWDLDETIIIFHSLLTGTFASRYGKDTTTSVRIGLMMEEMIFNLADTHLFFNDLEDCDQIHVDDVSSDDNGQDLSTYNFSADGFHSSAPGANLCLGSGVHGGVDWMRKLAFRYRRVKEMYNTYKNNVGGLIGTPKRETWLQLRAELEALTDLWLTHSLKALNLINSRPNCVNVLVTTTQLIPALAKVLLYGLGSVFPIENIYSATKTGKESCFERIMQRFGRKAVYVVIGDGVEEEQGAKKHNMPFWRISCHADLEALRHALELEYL
Target sequence (Q15475 whole entry, looked up): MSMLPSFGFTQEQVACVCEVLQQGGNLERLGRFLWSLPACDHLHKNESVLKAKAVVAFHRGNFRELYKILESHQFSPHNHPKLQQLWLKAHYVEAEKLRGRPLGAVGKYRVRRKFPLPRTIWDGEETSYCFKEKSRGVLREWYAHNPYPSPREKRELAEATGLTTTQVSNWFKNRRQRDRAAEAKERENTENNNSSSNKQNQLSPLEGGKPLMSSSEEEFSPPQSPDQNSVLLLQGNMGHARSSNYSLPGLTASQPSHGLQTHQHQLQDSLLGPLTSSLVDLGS
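GST-Six1 + His-Eya2 (5X stock: 250/500 nM); Tris pH 8.0, 300 mM NaCl, 0.05% BSA, 0.02% Tween 20; GSH donor/Ni acceptor beads; 1 h 37 °C dark; AlphaScreen readout.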
TDP1 cell CPT – growth inhibition of DT40 Tdp1-/-;hTDP1 cells with camptothecin (screen for TDP1 inhibitors); actives 12% (n = 420,000); chicken DT40 Tdp1-/-;hTDP1 cells + 20 nM CPT, ATP luminescence, 48 h; AID 686979; Potency, µM (series often up to 46.2 µM), for the others: at the top dose activity change, negative = growth inhibition, most hits filed as inhibitors; also: potency is read from the fitted curve at half-maximal effect; nearly all actives have a fitted effect of over 55% in size
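Chicken DT40 Tdp1-/- cells stably complemented with human TDP1 were seeded at 400 cells/well in medium containing 20 nM camptothecin, exposed to pin-transferred compounds, and grown at 37 °C for at least 48 hr. Viability was read as ATP luminescence.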
An asterisk follows results filed as active; ? = inconclusive; . = not tested or not shown; [ ] = dose if it differs, or a comment. Unless noted, calls follow the shape of the dose curve; as a rule, active = well fitted curve in the direction sought with a large enough effect; inconclusive = small, poorly fitted or top-dose-only effect, or another doubt; inactive = no such curve, though single readings can be large; an effect the other way counts as inactive or inconclusive. % is scaled to controls: 0 for no effect and ±100 for the full control effect.

SMILES	TDP1 cell noCPT	TDP1 inh	CtBP-E1A inh	IL-1B inflam inh	Six1-Eya2 blk	TDP1 cell CPT
COc1ccc(NC(=O)NCCCN2CCC(Cc3ccccc3)CC2)cc1	?	.	.	?	-9	?
Cc1ccc(S(=O)(=O)N2C[C@@H]3[C@H]4CC[C@H](C4)[C@@H]3[C@@H](C)[C@@H]2c2ccn(Cc3ccccc3)c2)cc1	?	1%[56.1 µM]	-6	0	0	?
CC(C)CCN1C(=O)CSCC1(C)C(=O)NC(C)C (stereo not given)	-17%	.	-1	38	0	-1%
COc1cc(-c2c(-c3ccsc3)sc3ccccc23)cc(OC)c1OC	5%	-5%	.	13	-3	1%
CN1CCN(C(=S)c2cn(Cc3ccccc3)c3ccccc23)CC1	-25%	10%	-3	23	-23	?
O=C(NC(=S)N1CCCCCC1)c1cccc([N+](=O)[O-])c1	16µM*	0%[56.1 µM]	5	17	4	?
CCOC(=O)c1cnc(SCc2nc(N)nc(Nc3ccccc3)n2)nc1N	16µM*	-3%	0	6	-1	16µM*
CSC1=Nc2sc3c(c2C2=NCCN12)CCCC3	.	-2%	.	.	.	.
Cc1cc(C)cc(NCc2nnc3n2CCCCC3)c1	-5%	0%	.	.	.	-1%
Cc1cc(N2CCC(C(N)=O)CC2)nc(-c2ccccc2)n1	-21%	.	3	-22	1	3%
COC(=O)c1ccccc1NC(=O)CSc1nnc(CNS(=O)(=O)c2ccc(C)cc2)n1C	-3%	10%	2	-10	-5	1%
COc1ccc2c(c1)CCc1sc(NC(=O)c3ccc(Cl)cc3)nc1-2	21µM*	-3%	.	.	.	18µM*
Cc1ccc(S(=O)(=O)Cn2nnnc2C(c2ccc(F)cc2)N2CCCCC2)cc1 (stereo not given)	23µM*	-2%	10	-1	4	?
O=C(O)c1cc(Br)ccn1	-18%	1%	-24	15	?	-6%
CCOc1ccc(-c2c(C)nn3c(C)c(C(=O)NCCN(C)C)cnc23)cc1OCC	-10%	-1%	.	.	.	-21%
OCCN1CCN(c2cc(-c3ccc(CO)cc3)nc3ccnn23)CC1	-10%	.	-2	15	0	-2%
CCOc1cc(-c2nc(-c3ccccc3OC)no2)cc(OCC)c1OCC	29µM*	-1%	3	?	-4	?
CC1(NC(=O)Cc2ccc(Cl)c(Cl)c2)CCS(=O)(=O)C1 (stereo not given)	4%	0%	3	-5	10	15%
COC(C[C@@H]1O[C@@H]1[C@H](O)COCc1ccccc1)OC	-1%	2%	-5	17	1	16%
Cc1ccc(NC(=O)CN(C)Cc2cccs2)cc1Cl	21µM*	-5%	7	-17	4	?
COCCN=c1scc(-c2cc(OC)ccc2OC)n1/N=C/c1c[nH]c2ccccc12	?	10%	?	-50*	?	?
COc1ccccc1/C=C(/C(=O)OCC(=O)Nc1ccccc1C(C)C)c1ccccc1	21µM*	0%	.	-11	-1	?
Cc1ccc(-c2c(C)cc3oc(=O)cc(-c4ccccc4)c3c2C)cc1	23µM*	0%[56.1 µM]	3	40	0	?
c1ccc2c(c1)nc1n2CN(Cc2ccc3c(c2)OCO3)CN1	-6%	6%	2	11	-1	-25%
COc1cc(C2C(C#N)=C(N)N(Nc3ccccc3)C3=C2C(=O)CC(C)(C)C3)ccc1OCc1cccc(F)c1 (stereo not given)	?	6%	-22	-52*	-29	?
SMILES	TDP1 cell noCPT	TDP1 inh	CtBP-E1A inh	IL-1B inflam inh	Six1-Eya2 blk	TDP1 cell CPT
COC(=O)c1ccc(COc2ccc(/C=N/Nc3cccc(C(=O)O)c3)cc2)cc1	9%	40µM*	-8	0	-17	-21%
Cn1c(=O)n(C)c2cc(NC(=O)c3cccc([N+](=O)[O-])c3)c(Br)cc21	-19%	3%	-21	2	23	-8%
CC(C)(C)c1ccccc1NC(=O)Nc1nc(C(N)c2ccccc2)cs1 (stereo not given)	?	.	-12	-16	-21	?
COc1ccc(Cl)cc1S(=O)(=O)N1CCN(C(=O)c2n[nH]c(=O)c3ccccc23)CC1	16µM*	1%	4	29	6	18µM*
COc1ccc(N(CC(=O)NCCC2=CCCCC2)S(=O)(=O)c2ccccc2)cc1OC	?	5%	-3	?	0	?
C=CCNC(=O)/C(C#N)=C/c1c(N(Cc2ccccc2)Cc2ccccc2)nc2ccccn2c1=O	?	4%	0	-53*	-12	?
C=CCc1cc(Cl)ccc1OCCNCCCOC	?	0%	0	?	4	?
CCCCOc1ccc(C2(C)NC(=O)N(C)C2=O)cc1 (stereo not given)	?	2%	.	3	1	-14%
COc1cc2nc(N(CCCN(C)C)C(=O)c3ccc(C(=O)c4ccccc4)cc3)sc2cc1OC	?	.	-25	-105*	-23	?
COc1ccc(C2C=C(c3ccccc3)Nc3nc(NS(=O)(=O)c4ccc(Cl)cc4)nn32)cc1 (stereo not given)	16µM*	9%	.	.	.	?
CN(CC(=O)Nc1ccccc1Cl)C(=O)c1ccccc1Sc1ccccc1C#N	-1%	0%	2	-3	0	?
COc1cccc(NC(=O)CN(C)CC(=O)Nc2ccc3c(c2)OCO3)c1	2%	0%	5	32	5	10%
Cc1ccc(-c2cc(C(=O)Nc3nccs3)c3ccccc3n2)c(C)c1	13µM*	3%	-18	3	-5	13µM*
Cc1ccn2c(=O)c(C(=O)Nc3ccc(F)c(C(F)(F)F)c3)cnc2c1	-13%	-8%	.	.	.	2%
COC(=O)c1c(-c2cccs2)csc1NC(=O)c1ccc(C)cc1	?	-14%	.	.	.	4%
CCOCCn1c(=O)c2c(nc3n2CCN3c2ccc(C)c(C)c2)n(C)c1=O	-5%	?	.	.	.	4%
COCCNC(=O)c1ccc2c3n(nc2c1)-c1ccccc1CO3	?	5%	-3	-27	0	?
COc1ccc(-c2cn3nc(N4CCCC(C(=O)Nc5cc(C)cc(C)c5)C4)sc3n2)cc1 (stereo not given)	8.2µM*	6%	.	.	.	8.2µM*
